The term inhibition denotes the change of the read-out against control, counted positive when it falls.

SMILES strings stand for the structures.

The values that follow come from ChEMBL document CHEMBL3433997, “St. Jude Leishmania screening dataset” (2016).

Assay type in all cases: functional
Assay [1] concerns the target Solute carrier family 2, facilitated glucose transporter member 1 (Homo sapiens) (UniProt P11166). The assay can be described thus: ST_JUDE_LEISH: Cytotoxicity at 2uM final concentration against transgenic Leishmania Mexicana promastigotes LmGLUT1 that are glucose transport deficient and complemented with the human glucose transporter GLUT1. Activity is measured by DNA content using SYBR green in vitro.

The target of assay [2] is Hexose transporter 1 (Plasmodium falciparum) (UniProt O97467). The assay can be described thus: ST_JUDE_LEISH: Cytotoxicity at 2uM final concentration against transgenic Leishmania Mexicana promastigotes LmPfHT that are glucose transport deficient and complemented with the Plasmodium falciparum hexose transporter. Activity is measured by DNA content using SYBR green in vitro.

Assay [3] addresses Glucose transporter (Leishmania mexicana) (UniProt O61059). The assay can be described thus: ST_JUDE_LEISH: Cytotoxicity at 2uM final concentration against transgenic Leishmania Mexicana promastigotes LmGT2 that are glucose transport deficient and complemented with the L. Mexicana glucose transporter 2. Activity is measured by DNA content using SYBR green in vitro.

Chain of Solute carrier family 2, facilitated glucose transporter member 1 (Homo sapiens) (P11166 whole entry): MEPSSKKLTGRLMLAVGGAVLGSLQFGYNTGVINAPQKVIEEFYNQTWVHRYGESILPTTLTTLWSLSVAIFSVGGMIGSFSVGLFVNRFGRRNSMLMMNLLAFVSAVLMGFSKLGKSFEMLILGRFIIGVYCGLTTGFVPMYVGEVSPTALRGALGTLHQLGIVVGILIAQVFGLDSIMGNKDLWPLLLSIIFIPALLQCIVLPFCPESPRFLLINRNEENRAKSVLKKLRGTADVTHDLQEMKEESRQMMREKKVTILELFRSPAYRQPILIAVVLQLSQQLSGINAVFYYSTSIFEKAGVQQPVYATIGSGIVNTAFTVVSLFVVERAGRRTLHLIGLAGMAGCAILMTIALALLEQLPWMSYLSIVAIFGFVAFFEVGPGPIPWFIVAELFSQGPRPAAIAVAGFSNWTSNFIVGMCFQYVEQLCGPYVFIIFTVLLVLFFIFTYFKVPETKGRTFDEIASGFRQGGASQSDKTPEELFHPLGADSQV

Take `COC(=O)c1ccccc1N1CCN(CCCCNC(=O)c2ccc(NC(=O)c3cc(Cl)cc(Cl)c3)cc2)CC1`: the inhibition in assay [1] was 3.86%; in assay [2] it was 5.53%; in assay [3] it was 3.09%.

`Cc1cccc(Nc2nccc(NCC(O)c3cccc(C(F)(F)F)c3)n2)c1` (stereo not drawn): the inhibition in assay [1] came out at 7.67%; in assay [2], 7.59%; in assay [3], 2.59%.

Consider `CCCc1cc(NC2CCN(C)CC2)nc(Nc2ccc(F)cc2)n1`, for which the inhibition came out at 10% in assay [1], 6.83% in assay [2] and 5.22% in assay [3].

Consider `CC(C)(C)C1CCC(C(=O)c2ccc3ccccc3c2O)CC1` (stereo not drawn), for which the inhibition in assay [1] is 1.28%; in assay [2], -0.87%; in assay [3], 0.57%.

In the case of `CN1CCN(c2ccc(-c3cc(-c4ccncc4)c(-c4ccc(Cl)c(O)c4)o3)cc2)CC1`, the inhibition is -0.86% in assay [1], 0% in assay [2] and -1.14% in assay [3].

For `O=C(Nc1ccccc1Cl)c1cc2ccccc2cc1O`, the results for the inhibition in assay [1], in assay [2] and in assay [3] were -2.32%, -1.17% and -0.43%, respectively.

Turning to `Cc1ccc(C(=O)Nc2ccc(C)c(OC3CCN(CCC(C)C)C3)c2)cc1` (stereo not drawn), the figures for the inhibition in assay [1], in assay [2] and in assay [3] were 8.1%, 8.98% and 5.85%, respectively.

For `COc1cc(NC(=O)c2sc(-c3ccc(Cl)cc3)cc2NC(=O)N2CCCC2)ccc1OCCN1CCCC1`, the inhibition in assay [1] came out at 2.35%; in assay [2], 3.29%; in assay [3], 1.4%.

On to `Cc1cc(C(=O)CN2C(=O)NC(C)(c3ccc4ccccc4c3)C2=O)c(C)n1Cc1ccco1` (stereo not drawn), for which the inhibition was -0.27% in assay [1], -1.11% in assay [2] and -4.18% in assay [3].

For the compound `COc1cc(OC)c(NC(=O)Nc2ccnc3ccccc23)cc1Cl`, the values for the inhibition in assay [1], in assay [2] and in assay [3] were 9.23%, 8.9% and 5.83%, respectively.

Consider `c1ccc2c(CNc3ccnc(NCc4cccc5ccccc45)n3)cccc2c1`, for which the inhibition came to 9.83% in assay [1], 5.69% in assay [2] and 7% in assay [3].

Turning to `Cc1cc(N/N=C/c2ccccc2[N+](=O)[O-])c2cccc(C)c2n1`, the inhibition in assay [1] was determined as 11.2%; in assay [2], 13.9%; in assay [3], 7.94%.

On to `OCC(CO)(CO)NCc1ccc2c3c(cccc13)-c1ccccc1-2`, for which the inhibition in assay [1] was 12.1%; in assay [2], 14.8%; in assay [3], 8.44%.

On to `O=C(Nc1ccc(Cn2ncc(N3CCCNCC3)c(Cl)c2=O)cc1)Nc1cccc(Oc2ccccc2)c1`, for which the inhibition amounted to 2.36% in assay [1], 2.39% in assay [2] and 1.79% in assay [3].

In the case of `O=C(Nc1cccc(CN2CCCN(Cc3ccc4c(c3)OCO4)CC2)c1)c1ccc(Cl)c(Cl)c1`, the inhibition in assay [1] is 6.43%; in assay [2], 5.95%; in assay [3], 8.61%.

Take `CCCn1c(=N)c(C(=O)NCCc2ccccc2)cc2c(=O)n3cccc(C)c3nc21`: the inhibition in assay [1] was 5.16%; in assay [2], 7.01%; in assay [3], 2.32%.

As to `CCN(CC)CCc1ccc2c(=O)cc(CCc3cccc(F)c3F)n(CC(=O)N(C)Cc3ccc(-c4ccc(C(F)(F)F)cc4)cc3)c2c1`, the inhibition in assay [1] was 5.18%; in assay [2], 5.23%; in assay [3], 3.78%.

For the compound `Nc1nc(N)c2cc3ccc(OCc4ccccc4)cc3nc2n1`, the inhibition came out at 12.2% in assay [1], 9.05% in assay [2] and 6.89% in assay [3].

As to `O=C(N[C@H]1CCCC[C@H]1C(=O)O)c1ccccc1`, the figures for the inhibition in assay [1], in assay [2] and in assay [3] were 0.5%, 1.61% and 0.81%, respectively.

Take `N#Cc1ccc(-c2cnc3ccc(NCCc4cccnc4)nn23)cc1`: the inhibition in assay [1] was -0.81%; in assay [2] it was -0.84%; in assay [3], 0.25%.

For the compound `Nc1ccnc(N2CCC(CCOc3ccnc4cc(Cl)ccc34)CC2)c1`, the values for the inhibition in assay [1], in assay [2] and in assay [3] were 11.9%, 22.8% and 6.6%, respectively.

On to `CC(C)(C)C1CCc2onc(C(=O)Nc3cc(Cl)ccc3O)c2C1` (stereo not drawn), for which the inhibition in assay [1] was 7.15%; in assay [2], 5.86%; in assay [3] it was 4.8%.

Turning to `Cc1cc(=NN=Cc2ccccc2Cl)c2ccccc2[nH]1`, the inhibition in assay [1] came to 8.12%; in assay [2], 8.36%; in assay [3] it was 5.86%.

Turning to `CCCCCCNC(=O)c1nn(CCN2CCC(N3CCCC3)CC2)cc1-c1ccc(Cl)c(Cl)c1`, the inhibition in assay [1] was 0.97%; in assay [2], 1.84%; in assay [3] it was 1.8%.

`O=[N+]([O-])c1cccc(Nc2cncc(-c3ccc(CO)cc3)c2)c1`: the results for the inhibition in assay [1], in assay [2] and in assay [3] were 2.04%, 0.66% and 0.83%, respectively.

Consider `COc1ccc(CCNCCCCCCNCCc2ccc(-c3ccccc3)cc2)cc1OC`, for which the inhibition came to 92.8% in assay [1], 94.9% in assay [2] and 49.7% in assay [3].

For the compound `Cc1ccc(Cc2cnc(CN3CCCCC3)c(O)c2)cc1`, the inhibition is -1.22% in assay [1], -2.99% in assay [2] and 0.07% in assay [3].

On to `N#Cc1ccc(N(CCOc2ccc(Cl)c(Cl)c2)Cc2ccccc2C(F)(F)F)cc1C(F)(F)F`, for which the inhibition was 2.54% in assay [1], -0.11% in assay [2] and 0.26% in assay [3].

As to `CCC(C)OC(=O)C1=C(C)NC2=C(C(=O)CC(c3ccc(OC)c(OC)c3)C2)C1c1ccc(C)o1` (stereo not drawn), the inhibition in assay [1] was found to be 2.36%; in assay [2], 8.1%; in assay [3] it was 3.8%.

In the case of `Cc1cc(Nc2ccc(Cl)c(Cl)c2)n2nc(C)nc2n1`, the inhibition in assay [1] is -1.71%; in assay [2], -1.26%; in assay [3], 0.04%.

Regarding `O=C(CNc1ccc(Cl)c(S(=O)(=O)N2CCCC2)c1)Nc1ccc(Br)cc1F`, the inhibition in assay [1] was -2.34%; in assay [2], 1.47%; in assay [3], 1.03%.

Regarding `CC(Oc1cc(-n2cnc3ccc(NC(=O)CCN4CCCCC4)cc32)sc1C(N)=O)c1ccccc1Cl` (stereo not drawn), the inhibition in assay [1] was found to be 16.8%; in assay [2], 9.84%; in assay [3], 6.83%.

Turning to `Cn1nc(C(F)(F)F)cc1-c1ccc(C(=O)Nc2ccc3c(c2)CNCC3(C)C)s1`, the inhibition in assay [1] was 4.85%; in assay [2], 0.03%; in assay [3] it was 2.34%.

For `CCN(CCCN1CCCCC1)c1cc(C)nc(Nc2ccc(Oc3ccccc3)cc2)n1`, the inhibition in assay [1] is 5.66%; in assay [2], 5.07%; in assay [3], 5.44%.

In the case of `COc1ccc(-c2ccc3c(-c4ccc(F)cc4)cnc(N)c3c2)cn1`, the figures for the inhibition in assay [1], in assay [2] and in assay [3] were -1.25%, -1.33% and -0.22%, respectively.

For `CCCN1CCC=C(c2cccc(Nc3nccc(Nc4cc(OC)ccc4C)n3)c2)C1`, the inhibition in assay [1] was determined as 11.2%; in assay [2], 11.9%; in assay [3], 10%.
